Assay outcomes (PubChem)
Shown are actives, neighbours in structure and some others; about 2.2% of the full set was active somewhere.
TROY signal inh: blocks TROY-dependent signaling in reporter cells. inhibition, % at 10 µM. Q293 LMP1-TROYcd NF-kB luciferase reporter, 4 h. hit rate 0.98% among 360,000;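 active = compounds whose plate-normalised and pattern-corrected inhibition of the luciferase reporter signal at the single screening dose is 50% or more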
TWEAK Fn14 block: blocks TWEAK-Fn14 interaction in a reporter cell assay; TWEAK-stimulated Fn14 reporter cells, luciferase luminescence, 8 h; inhibition, % at 10 µM; hit rate 2% among 360,000; AID 1159606; in the data active = inhibition above about 50%
HSP90 inh: inhibitors of HSP90 luciferase refolding in rabbit reticulocyte lysate; hit rate 0.91% among 290,000; inhibition, % at 5.6 µM; luciferase refolding luminescence, 3 h;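 active = inhibition above the screen-wide mean plus 3 SD, computed separately per campaign, cut at about 16% in these data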;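 note: 0% = DMSO wells and 100% = 60 µM geldanamycin wells; inhibitors lower the luminescence because luciferase stays unfolded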
LGR2 antag: blocks bursicon-induced cAMP signaling via Drosophila LGR2; hit rate 0.35% among 380,000; AID 720647; HEK293 LGR2, CRE-luciferase, bursicon-stimulated, 4 h; inhibition, % at 9.99 µM;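 active = drop in luminescence signal, shown as inhibition above about 50% in the replicate tests, limit read from the data, passing the limit was not always enough; inconclusive = probably only some replicates passing the limit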;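 note: agonist challenge used bursicon conditioned medium at about half maximal strength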
Starred values were filed as active, the others as inactive; ? = inconclusive; nt = not tested or not shown.

SMILES	TROY signal inh	TWEAK Fn14 block	HSP90 inh	LGR2 antag
CC(=O)c1c(C)[nH]c(C(=O)Nc2ccc(Cl)c(S(=O)(=O)N(C)C)c2)c1C	-43	-40	1	-69
O=S(=O)(Nc1cccc2ccccc12)c1cccs1	0	-7	-3	-8
C[C@@H]1CN([C@H](C)CO)C(=O)c2cccc(NS(C)(=O)=O)c2O[C@H]1CN(C)C(=O)Nc1ccccc1	nt	nt	nt	18
N#Cc1ccccc1CSc1ccc(-c2nc3ccccc3[nH]2)cn1	59*	59*	5	nt
Cn1c(=O)oc2cc(S(=O)(=O)Nc3ccc4c(c3)OCCO4)ccc21	5	65*	0	nt
CCn1nc(C)cc1C(=O)NC1CCCc2c1cnn2-c1ccc(C)c(C)c1 (stereo unspecified)	56*	35	8	1
Cc1ccc2nc(-c3ccc(SCC(=O)O)nc3)[nH]c2c1	7	28	9	nt
C[C@H]1CN([C@@H](C)CO)C(=O)c2cc(C#CCN(C)C)cnc2O[C@H]1CN(C)C(=O)c1cccc(F)c1	nt	nt	nt	-13
Cc1cccc(C)c1N(CC(=O)Nc1cc(Cl)ccc1Oc1ccccc1)S(C)(=O)=O	52*	10	3	nt
CC(=O)N1CCc2c(sc(NC(=O)C3COc4ccccc4O3)c2C(N)=O)C1 (stereo unspecified)	-14	-15	-3	10
COc1ccc(C(NC(=O)c2c(F)c(F)c(F)c(F)c2F)c2ccccc2)cc1 (stereo unspecified)	69*	5	-4	67*
Cc1cccc(NC(=O)c2onc3c2CCCC3)n1	52*	80*	28*	77*
O=C(Nc1nc(-c2ccc(S(=O)(=O)N3CCCC3)cc2)cs1)C1COc2ccccc2O1 (stereo unspecified)	37	61*	0	nt
Cc1cc2nc(-c3ccc(SCC(=O)Nc4nccs4)nc3)[nH]c2cc1C	-22	-46	2	-6
O=C(COc1ccc(Cl)cc1Cl)Nc1ccc(Cl)cn1	4	54*	8	18
O=C(Nc1ccccc1C(=O)O)c1cc(S(=O)(=O)N2CCCCCC2)ccc1Cl	31	0	-4	7
N#C[C@H]1[C@@H](c2ccc(C3=CCCCC3)cc2)[C@@H](CO)N1S(=O)(=O)c1ccccc1	nt	nt	nt	-27
O=C(C[C@@H]1C=C[C@@H](NC(=O)Nc2cc(F)ccc2F)[C@H](CO)O1)NCc1ccncn1	nt	nt	nt	24
O=C(Nc1cccc2ccccc12)NC1CCCCC1	-3	-11	-4	-6
CCC1(CC)Nc2ccccc2C(=O)N1c1ccc(OC)cc1	13	17	11	-3
Cc1ccc(NC(=O)c2cc(S(=O)(=O)N3CCOCC3)ccc2F)c(C)c1	-20	80*	1	nt
COc1ccc(-c2nc3ccccc3s2)cc1	52*	75*	18*	80*
Cn1c(=NC(=O)c2ccc(S(=O)(=O)N3CCCc4ccccc43)cc2)sc2cc(S(C)(=O)=O)ccc21	2	-13	-4	7
O=C(Nc1cccc(Cl)c1)Nc1nnc(-c2ccncc2)s1	50*	76*	4	54*
CCc1nc(NCC2CCCN2CC)c2nnn(Cc3ccccc3F)c2n1 (stereo unspecified)	-20	69*	-2	nt
SMILES	TROY signal inh	TWEAK Fn14 block	HSP90 inh	LGR2 antag
Cc1ccc(O)c(NC(=S)NC(=O)/C=C/c2ccccc2)c1	-8	-3	1	-8
CN1c2ccccc2C(C)(C)[C@]12C=Cc1cc(O)ccc1O2	14	102*	3	3
CC=Cc1ccc2n(c1=O)C[C@@H]1[C@@H](CO)[C@H](C(=O)N3CCOCC3)[C@H]2N1CC1CC1 (mixture of isomers)	nt	nt	nt	-5
Cc1cc(C(F)(F)F)nn1CC(=O)Nc1cccnc1	nt	66*	-2	nt
CC(=C\c1ccccc1)/C=C1/SC(=S)N(CCC(=O)O)C1=O	9	55*	5	-11
Oc1sc(C=Nc2ccccc2)c2ccccc12	-4	-47	3	nt
O=C1CS/C(=N\c2ccccn2)N1C1CCCCC1	9	53*	-2	nt
Cc1ccc(CNC(=O)CSc2nc3ccccc3[nH]2)cc1	-36	-8	2	3
COc1ccc(/C=C2/CCCC(CN(C)C)C2=O)cc1 (stereo unspecified)	-1	-19	nt	-13
C[C@@H]1CN([C@@H](C)CO)S(=O)(=O)c2ccc(-c3ccc(F)cc3)cc2O[C@@H]1CN(C)C(=O)c1ccccc1F	nt	nt	nt	4
COc1ccc2c(=O)c(-c3ccc4c(c3)OCO4)coc2c1	20	70*	-1	69*
Cc1cc(N2CCOCC2)ccc1/C=C1\SC(=O)N(C(C)C)C1=O	26	49	5	nt
Cc1ccc(C)c(NC(=S)NC(NC(=O)OCc2ccccc2)C(Cl)(Cl)Cl)c1 (stereo unspecified)	49	61*	-2	-12
COc1ccc(NC(=O)N(C)C[C@H]2OCCCC[C@@H](C)Oc3ccc(NS(C)(=O)=O)cc3C(=O)N([C@@H](C)CO)C[C@H]2C)cc1	nt	nt	nt	-4
Cc1ccccc1N=C1SC(CC(=O)Nc2ccc3ccccc3c2)C(=O)N1Cc1ccccn1 (stereo unspecified)	27	72*	-4	10
CCc1ccc(-n2c(SCC(=O)Nc3cc(C)[nH]n3)nc3[nH]ncc3c2=O)cc1	nt	98*	-2	nt
O=C(C1=C[C@@H](c2ccc(Br)cc2)C[C@@H](OCc2ccc(CO)cc2)O1)N1CCN(Cc2ccc3c(c2)OCO3)CC1	9	25	17*	nt
Cc1ccc(N=C/C(C(=O)C(F)(F)F)=C(\O)c2cccs2)cc1	-42	83*	0	nt
CCOC(=O)c1nn(-c2c(C)n(C)n(-c3ccccc3)c2=O)cc1O	nt	61*	1	nt
COc1cc(Cl)c(S(=O)(=O)NCc2cccnc2)cc1Cl	54*	84*	2	7
CN(CC(=O)NCCCN1CCOCC1)S(=O)(=O)c1ccc(Br)cc1	nt	63*	4	nt
Cc1ccc(S(=O)(=O)n2nc(OC(=O)c3ccccc3C)cc2N)cc1	30	57*	-3	13
CCOc1ccc2nc(N/C(N)=N/C(=S)Nc3ccc(OC)cc3)nc(C)c2c1	-9	-11	0	-14
CCOc1ccc(NC(=O)CSc2nnc(-c3ccccc3)n2N)cc1	-4	7	-3	14
COCC(=O)N[C@@H]1CC[C@@H](CC(=O)NCc2ccccc2OC)O[C@@H]1CO	nt	nt	nt	79*
CCN(CC(O)CON=C1c2ccccc2-c2ccccc21)S(=O)(=O)c1ccc(Cl)cc1 (stereo unspecified)	13	63*	0	11
CCn1ncc(/C=C/C(=O)c2ccccc2)c1C	-10	53*	-1	-12
CO[C@@H]1CN(C)C(=O)c2ccc(NC(=O)C3CCCC3)cc2OC[C@@H](C)N(C(=O)Nc2ccc(C(F)(F)F)cc2)C[C@H]1C	nt	nt	nt	36
CC(C)(C)Cc1nnc(NS(=O)(=O)c2ccc(F)cc2)s1	-14	0	0	nt
CCCCn1c(=O)[nH]c(=O)c2c1nc(-c1ccccc1F)n2Cc1ccccc1	-16	1	0	4
